# Assay results reported in PubChem BioAssay.
# Molecular target: Alpha-bungarotoxin (Bungarus multicinctus) (UniProt P60615)
# Test: compounds binding labelled alpha-BTX control protein – biochemical, small-molecule microarray, Alexa647 label, 635/667 nm fluorescence, artefact control for SMM control protein annotation, profiling panel (AID 1117)
# Conditions: alpha-BTX-A647 binding fluorescence, higher = more signal
# Sequence of Alpha-bungarotoxin (Bungarus multicinctus) (P60615 whole entry, looked up): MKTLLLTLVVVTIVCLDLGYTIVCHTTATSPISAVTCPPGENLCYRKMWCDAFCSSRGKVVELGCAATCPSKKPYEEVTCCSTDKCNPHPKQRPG
row,SMILES,composite z-score
1,CC(C)(C)OC(=O)CC[C@]1(C(=O)N2CCOCC2)N=C(c2ccc(OCCCO)cc2)O[C@H]1c1ccccc1CN=[N+]=[N-],1.68
2,CC(c1ccccc1)C(O)C1C=CC2C(=O)N(c3ccccc3)C(=O)C2N1Nc1ccc(C#N)cc1 (stereo not given),1.39
3,COc1ccc(CCNC(=O)[C@@]2(Sc3ccc(C)cc3)CC(=O)N(Cc3cc(C(F)(F)F)cc(C(F)(F)F)c3)[C@@H]2c2ccc(CO)cc2)cc1,1.24
4,CCOC(=O)C[C@H]1[C@H](OC(=O)c2cc3ccccc3oc2=O)[C@@H](NC(=O)C2CCCCC2)c2cc(OCCCO)ccc2N1C(=O)Cc1ccc(OC)cc1,0.25
5,CC1CC/C=C\[C@H]2OC34C=CCN(CCN5CCOCC5)C(=O)[C@H]3N(CCCCCCO)C(=O)[C@@H]4C2C(=O)O1 (stereo not given in full),-0.307
6,CCOC(=O)C1=CC[C@@H](c2ccc(F)cc2)N(S(=O)(=O)c2ccc(C)cc2)[C@H]1c1ccc([N+](=O)[O-])cc1,0.937
7,COC(=O)[C@@]1(Cc2ccc(OC)cc2)[C@@H]2[C@@H](CC(=O)[C@H]2CC(=O)C(=O)N2CCCC2)CN1C(=O)c1ccccc1,1.49
8,C=CCNC(=O)[C@H]1[C@@H]2C(=O)O[C@@H](c3ccccc3)[C@@H](c3ccccc3)N2[C@@H](c2ccc(O)cc2)[C@]12C(=O)Nc1ccc(C#CC3=CCCCC3)cc12,0.491
9,COC(=O)Cn1c(C(=O)N(C)C)cc2c1C[C@H]1CN(C(=O)c3ccccc3)[C@@](Cc3ccc(OC)cc3)(C(=O)OC)[C@@H]21,0.299
10,O=C1O[C@@H](c2ccccc2)[C@@H](c2ccccc2)N2[C@@H](c3ccc(O)cc3)[C@]3(C(=O)Nc4ccc(C#CC5=CCCCC5)cc43)[C@@H](C(=O)N3CCCCCCC3)[C@H]12,2.25
